Assay outcomes deposited in PubChem by National Center for Advancing Translational Sciences (NCATS).
BAZ2B inh: inhibitors of human BAZ2B bromodomain. Potency, µM (series often up to 114 µM), most hits filed as inhibitors. Q9UIF8. 360,000 tested, 4.4% active. AlphaScreen BAZ2B-H3K14Ac peptide displacement; further: nearly all actives have a fitted effect of over 60% in size
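Compounds, titrated to a top concentration of 110 uM, were incubated 30 min at room temperature with preformed BAZ2B/acetyl-K14 H3 peptide complex (50 nM each). Proximity signal was measured by AlphaScreen after 20 min with beads.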
CtBP-E1A inh: blocks the CtBP interaction with E1A; 340,000 tested, 0.49% active; AlphaScreen GST-E1A/His-CtBP binding, 1536-well; hits give low values; activity change, % (no concentration beside the values); in the data active means activity change below about -65%; inconclusive means mostly about -30% to -63%
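Homogeneous bead-based format: GST-tagged E1A captured on glutathione donor beads, His-tagged CtBP on nickel acceptor beads; compounds precede bead addition by 2 h at 37 °C.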
TDP1 inh: blocks human tyrosyl-DNA phosphodiesterase 1; Q9NUW8; 350,000 tested, 0.28% active; recombinant TDP1, AlphaScreen DNA substrate cleavage; Potency, µM (series often up to 130 µM), hits mostly inhibitors; further: nearly all actives have a fitted effect of over 40% in size
Target sequence (Q9NUW8 whole entry, looked up): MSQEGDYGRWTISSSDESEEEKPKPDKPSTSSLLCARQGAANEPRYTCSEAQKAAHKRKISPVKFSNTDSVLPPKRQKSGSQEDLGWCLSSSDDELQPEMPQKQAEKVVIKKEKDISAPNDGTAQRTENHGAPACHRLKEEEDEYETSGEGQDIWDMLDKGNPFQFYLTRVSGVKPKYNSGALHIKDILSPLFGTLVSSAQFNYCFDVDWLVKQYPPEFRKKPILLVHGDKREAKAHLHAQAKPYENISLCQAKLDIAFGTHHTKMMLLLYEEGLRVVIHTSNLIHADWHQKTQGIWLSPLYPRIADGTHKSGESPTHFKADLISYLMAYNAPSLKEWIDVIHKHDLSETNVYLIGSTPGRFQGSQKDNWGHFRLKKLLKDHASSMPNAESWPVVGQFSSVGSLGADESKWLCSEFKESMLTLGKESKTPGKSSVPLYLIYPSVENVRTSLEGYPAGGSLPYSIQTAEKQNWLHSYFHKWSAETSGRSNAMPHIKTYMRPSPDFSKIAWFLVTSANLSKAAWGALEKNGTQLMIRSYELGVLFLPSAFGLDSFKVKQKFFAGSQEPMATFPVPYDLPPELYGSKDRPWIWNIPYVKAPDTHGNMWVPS
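E. coli-derived human Tdp1, 1 nM final. Cpd preinc 15 min RT; substrate 15 nM final, 5 min RT; AS bead mix 10 ug/ml final, 10 min RT. Signal loss = tyrosine-FITC cleavage. No-enzyme wells = max signal.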
JMJD2A Tudor: inhibitors of human JMJD2A Tudor domain; O75164; AlphaScreen JMJD2A-Tudor / H3K4me3 peptide binding; Potency, µM (doses to about 114 µM), usual class: inhibitors; 390,000 tested, 4.4% active; further: nearly all actives have a fitted effect of over 50% in size
Six1-Eya2 blk: blocks human Six1 binding to Eya2; AlphaScreen GST-Six1/His-Eya2 binding, biochemical; hits give low values; 360,000 tested, 0.56% active; activity change, % (concentration not given with the values); Q15475+O00167; in the data active means activity change below about -65%; inconclusive means mostly about -30% to -63%
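AlphaScreen with GST-Six1 and His-Eya2 (5X mix: 250 nM and 500 nM), glutathione donor and nickel acceptor beads; buffer 50 mM Tris pH 8.0, 300 mM NaCl, 1 mM TCEP; 1 h at 37 C in the dark.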
HP1b binding inh: blocks HP1-beta chromodomain binding to methylated histone tails; P83916; AlphaScreen HP1-beta / biotin-H3K9me3 peptide binding; Potency, µM (series often up to 114 µM), actives largely listed as inhibitors; 390,000 tested, 0.56% active; AID 540317; further: nearly all actives have a fitted effect of over 70% in size
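AlphaScreen: HP1-beta (50 nM) preformed 30 min with biotin-H3(1-18)K9me3 peptide (50 nM) in PBS pH 7.4, 0.01% Tween-20. Compound added for 30 min at RT, then streptavidin donor/nickel chelate acceptor beads (10 ug/mL) for 30 min.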
A number is an active result; [ ] = another dose, or the depositor's remark. Most compounds without a hit are left out; they make up all but 5.3% or so of the library. Unless noted, the call rests on the fitted dose curve; in most records, active means well fitted inhibition curve with a large enough effect; inconclusive means small, poorly fitted or top-dose-only effect; inactive means no such curve, though single readings can be large or run the other way.

Results for CCS(=O)(=O)N1CCN(C(C)CCc2ccccc2)CC1 (stereo not drawn) ?
BAZ2B inh: inconclusive; CtBP-E1A inh: inactive; TDP1 inh: inactive; JMJD2A Tudor: 8.9µM; Six1-Eya2 blk: inactive; HP1b binding inh: inconclusive

Results for CN1CCC(N(C)CC(O)c2ccccc2)CC1 (stereo not drawn) ?
BAZ2B inh: 50.1µM; CtBP-E1A inh: inactive; TDP1 inh: inactive; JMJD2A Tudor: 3.55µM; Six1-Eya2 blk: inactive; HP1b binding inh: inactive

What do the screens show for `COc1cc(/C=C/C(=O)OCC(=O)N2CCN(S(=O)(=O)c3ccc(C)cc3C)CC2)ccc1OC(F)F`?
CtBP-E1A inh: -86.5; JMJD2A Tudor: inactive; Six1-Eya2 blk: inactive; HP1b binding inh: inactive

How did O=C(COc1ccccc1Cl)Nc1cc(-c2ccccc2F)nn1-c1ccccc1 do in these assays?
BAZ2B inh: inactive; TDP1 inh: inactive; JMJD2A Tudor: inactive; HP1b binding inh: inactive

What do the screens show for `O=C(O)c1ccc(-c2sc(Nc3ccccc3)n[n+]2-c2ccc(F)cc2)cc1`?
BAZ2B inh: inactive; CtBP-E1A inh: inactive; JMJD2A Tudor: inactive; Six1-Eya2 blk: inactive; HP1b binding inh: inactive

What do the screens show for `Cc1ccc(S(=O)(=O)c2nc(-c3ccco3)oc2N2CCC(C)CC2)cc1`?
BAZ2B inh: 10µM; CtBP-E1A inh: inactive; TDP1 inh: inactive; JMJD2A Tudor: inconclusive; Six1-Eya2 blk: inactive; HP1b binding inh: inactive

How did Cc1cccc(C(=O)NNS(=O)(=O)c2ccc(F)cc2)c1O do in these assays?
BAZ2B inh: inactive; CtBP-E1A inh: inactive; TDP1 inh: inactive; JMJD2A Tudor: 2µM; Six1-Eya2 blk: inactive; HP1b binding inh: inactive

How did O=C(Cn1nc(-c2ccc(Cl)cc2)ccc1=O)NCc1ccccc1Cl do in these assays?
BAZ2B inh: inactive; TDP1 inh: inactive; JMJD2A Tudor: inactive; HP1b binding inh: inactive

What do the screens show for `NC(COCc1ccccc1)c1csc(Nc2ccccn2)n1` (stereo not drawn)?
CtBP-E1A inh: -90; Six1-Eya2 blk: -89

How did CCOc1cccc(C(=O)c2ccc(O)c(O)c2O)c1 do in these assays?
TDP1 inh: inactive

What do the screens show for `CSc1ncccc1C(=O)N1CCN(S(=O)(=O)c2cc(C)ccc2C)CC1`?
BAZ2B inh: inactive; CtBP-E1A inh: inactive; JMJD2A Tudor: inactive; Six1-Eya2 blk: inactive; HP1b binding inh: inactive

Results for O=C1COc2ccc(-c3csc(NCCc4ccccc4)n3)cc2N1 ?
BAZ2B inh: 50µM; CtBP-E1A inh: inactive; TDP1 inh: inactive; JMJD2A Tudor: inconclusive; Six1-Eya2 blk: inactive; HP1b binding inh: inactive

What do the screens show for `COc1cccc(C(=O)N2CCOCC2)c1`?
BAZ2B inh: inactive; CtBP-E1A inh: inactive; TDP1 inh: inactive; JMJD2A Tudor: inactive; Six1-Eya2 blk: inactive; HP1b binding inh: inactive

How did CCC(/C=C1\Sc2ccc(OC)cc2N1CCO)=C\c1sc2ccc(OC)cc2[n+]1CCO do in these assays?
BAZ2B inh: 13µM; CtBP-E1A inh: inconclusive; TDP1 inh: inactive; JMJD2A Tudor: 22µM; Six1-Eya2 blk: inconclusive; HP1b binding inh: 40µM

How did CC(=O)N1CCc2c(sc3nc(SCC(C)C)n(-c4ccc(C)c(Cl)c4)c(=O)c23)C1 do in these assays?
BAZ2B inh: inactive; TDP1 inh: inactive; JMJD2A Tudor: inconclusive; HP1b binding inh: inactive

How did O=C(O)c1cc(-c2ccco2)nn1-c1cccc(Cl)c1 do in these assays?
BAZ2B inh: 50µM; CtBP-E1A inh: inactive; TDP1 inh: inconclusive; JMJD2A Tudor: 56µM; Six1-Eya2 blk: inactive; HP1b binding inh: inactive

Results for COc1cccc(Cn2ncc3c4sc(SC)cc4n(C)c3c2=O)c1 ?
TDP1 inh: inactive; JMJD2A Tudor: inactive

Results for CC(C)c1ccc(N2C(=O)CSC23C(=O)N(Cc2ccccc2F)c2ccccc23)cc1 (stereo not drawn) ?
BAZ2B inh: inactive; TDP1 inh: inactive; JMJD2A Tudor: inactive; HP1b binding inh: inactive

What do the screens show for `CCC1CN(C(=O)N2CCC(C(=O)NCc3ccc(OC)cc3OC)CC2)c2cc(C)ccc2O1` (stereo not drawn)?
BAZ2B inh: inactive; TDP1 inh: inactive; JMJD2A Tudor: inactive; HP1b binding inh: inactive
